Test results from PubChem BioAssay AID1159580 (chemical genetic matrix, 2015).
Out of some 5,500 compounds screened, about 2,000 (36%) were called active. Not shown: some 18% with an inconclusive outcome. No stated cut-off is given here; in the data, active means normalized growth mostly below about 0.91 (no sharp cut-off); inconclusive means no clear call, values can overlap the other calls; inactive means mostly above about 0.92. The list shows a part of the results.

Assay: chemical genetic growth profiling, strain panel (AID 1159580);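 further: tested at 20 µM; growth read once vehicle control cultures reached saturation at 30 °C; 1 = growth at the plate median or of vehicle wells; lower values mean less growth of the strain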
Conditions: growth OD

Measured: normalized growth

OC[C@H]1O[C@@H](O[C@H]2[C@H](O)[C@@H](O)[C@@H](O)O[C@@H]2CO)[C@H](O)[C@@H](O)[C@@H]1O
inactive: S. cerevisiae deletion strains, locus YJR075W, strain HOC1, hits give low values 1.02 | S. cerevisiae deletion strains, locus YKL009W, strain mrt4, hits give low values 1.1 | S. cerevisiae deletion strains, locus YKL068W, hits give low values 1 | S. cerevisiae deletion strains, locus YKL085W, strain MDH1 (second series), hits give low values 1.04 | S. cerevisiae deletion strains, locus YKL085W, strain MDH1, hits give low values 1.04 | S. cerevisiae deletion strains, locus YKL160W, strain elf1, hits give low values 1.02 | S. cerevisiae deletion strains, locus YKL190W, strain CNB1, hits give low values 1.01 | S. cerevisiae deletion strains, locus YKR001C, strain vps1, hits give low values 1.02 | S. cerevisiae deletion strains, locus YKR026C, strain gcn3, hits give low values 0.992 | S. cerevisiae deletion strains, locus YKR091W, strain srl3, hits give low values 1 | S. cerevisiae deletion strains, locus YLL001W, strain dnm1, hits give low values 0.98 | S. cerevisiae deletion strains, locus YLL026W, hits give low values 0.994 | S. cerevisiae deletion strains, locus YLL041C, strain sdh2, hits give low values 1.02 | S. cerevisiae deletion strains, locus YLR027C, strain aat2, hits give low values 1.01 | S. cerevisiae deletion strains, locus YLR039C, strain RIC1, hits give low values 1.11 | S. cerevisiae deletion strains, locus YLR058C, strain SHM2, hits give low values 1.02 | S. cerevisiae deletion strains, locus YLR102C, strain apc9, hits give low values 1.02 | S. cerevisiae deletion strains, locus YLR113W, strain HOG1, hits give low values 1.06 | S. cerevisiae deletion strains, locus YLR221C, strain rsa3, hits give low values 0.98 | S. cerevisiae deletion strains, locus YLR258W, strain gsy2, hits give low values 1.01 | S. cerevisiae deletion strains, locus YLR262C, strain YPT6 (second series), hits give low values 1.04 | S. cerevisiae deletion strains, locus YLR262C, strain YPT6, hits give low values 1.05 | S. cerevisiae deletion strains, locus YLR268W, strain sec22, hits give low values 1.04 | S. cerevisiae deletion strains, locus YLR320W, strain mms22, hits give low values 0.997 | S. cerevisiae deletion strains, locus YLR330W, strain CHS5, hits give low values 1.02 | S. cerevisiae deletion strains, locus YLR342W, strain FKS1 (second series), hits give low values 1.09 | S. cerevisiae deletion strains, locus YLR342W, strain FKS1, hits give low values 1.01 | S. cerevisiae deletion strains, locus YLR357W, strain rsc2, hits give low values 0.975 | S. cerevisiae deletion strains, locus YLR370C, strain arc18, hits give low values 1.01 | S. cerevisiae deletion strains, locus YLR371W, strain rom2, hits give low values 1.01 | S. cerevisiae deletion strains, locus YLR384C, strain iki3, hits give low values 0.992 | S. cerevisiae deletion strains, locus YLR418C, strain cdc73, hits give low values 0.975 | S. cerevisiae deletion strains, locus YML016C, strain PPZ1, hits give low values 1.01 | S. cerevisiae deletion strains, locus YML032C, strain rad52, hits give low values 1 | S. cerevisiae deletion strains, locus YML120C, strain ndi1, hits give low values 1.01 | S. cerevisiae deletion strains, locus YML124C, strain tub3, hits give low values 1.01 | S. cerevisiae deletion strains, locus YMR058W, strain fet3, hits give low values 1 | S. cerevisiae deletion strains, locus YMR078C, strain ctf18, hits give low values 1.01 | S. cerevisiae deletion strains, locus YMR125W, strain sto1, hits give low values 0.993 | S. cerevisiae deletion strains, locus YMR129W, hits give low values 1.01 | S. cerevisiae deletion strains, locus YMR205C, strain PFK2, hits give low values 1.01 | S. cerevisiae deletion strains, locus YMR223W, strain ubp8, hits give low values 0.993 | S. cerevisiae deletion strains, locus YMR231W, strain pep5, hits give low values 0.992 | S. cerevisiae deletion strains, locus YMR263W, strain SAP30, hits give low values 1.01 | S. cerevisiae deletion strains, locus YMR307W, strain GAS1, hits give low values 1.07 | S. cerevisiae deletion strains, locus YNL067W, strain RPL9B, hits give low values 1.02 | S. cerevisiae deletion strains, locus YNL071W, strain lat1, hits give low values 1.02 | S. cerevisiae deletion strains, locus YNL153C, strain GIM3, hits give low values 1.01 | S. cerevisiae deletion strains, locus YNL183C, strain NPR1, hits give low values 0.968 | S. cerevisiae deletion strains, locus YNL209W, strain ssb2, hits give low values 1.01 | S. cerevisiae deletion strains, locus YNL233W, strain BNI4, hits give low values 1.01 | S. cerevisiae deletion strains, locus YNL248C, strain rpa49, hits give low values 0.98 | S. cerevisiae deletion strains, locus YNL250W, strain rad50, hits give low values 1.03 | S. cerevisiae deletion strains, locus YNL271C, strain bni1, hits give low values 1.02 | S. cerevisiae deletion strains, locus YNL298W, strain CLA4, hits give low values 0.999 | S. cerevisiae deletion strains, locus YNL307C, strain MCK1, hits give low values 1.02 | S. cerevisiae deletion strains, locus YNL322C, strain KRE1 (second series), hits give low values 0.996 | S. cerevisiae deletion strains, locus YNL322C, strain KRE1, hits give low values 1.02 | S. cerevisiae deletion strains, locus YNR049C, strain mso1, hits give low values 0.998 | S. cerevisiae deletion strains, locus YNR052C, strain pop2, hits give low values 1.01 | S. cerevisiae deletion strains, locus YOL006C, strain TOP1, hits give low values 1.15 | S. cerevisiae deletion strains, locus YOL012C, strain htz1 1.74 | S. cerevisiae deletion strains, locus YOL147C, strain pex11, hits give low values 1.01 | S. cerevisiae deletion strains, locus YOR001W, strain rrp6, hits give low values 0.988 | S. cerevisiae deletion strains, locus YOR061W, strain CKA2, hits give low values 1.03 | S. cerevisiae deletion strains, locus YOR069W, strain VPS5, hits give low values 1.01 | S. cerevisiae deletion strains, locus YOR070C, strain gyp1, hits give low values 1 | S. cerevisiae deletion strains, locus YOR080W, strain dia2, hits give low values 0.988 | S. cerevisiae deletion strains, locus YOR083W, strain WHI5, hits give low values 1.06 | S. cerevisiae deletion strains, locus YOR106W, strain vam3, hits give low values 1.04 | S. cerevisiae deletion strains, locus YOR136W, strain idh2, hits give low values 1.01 | S. cerevisiae deletion strains, locus YOR144C, strain elg1, hits give low values 1 | S. cerevisiae deletion strains, locus YOR184W, strain ser1, hits give low values 1.02 | S. cerevisiae deletion strains, locus YOR231W, strain MKK1, hits give low values 1 | S. cerevisiae deletion strains, locus YOR265W, strain rbl2, hits give low values 1 | S. cerevisiae deletion strains, locus YOR270C, strain vph1, hits give low values 1.13 | S. cerevisiae deletion strains, locus YOR290C, strain snf2, hits give low values 1.03 | S. cerevisiae deletion strains, locus YOR316C, strain cot1, hits give low values 1.02 | S. cerevisiae deletion strains, locus YPL051W, strain arl3, hits give low values 0.992 | S. cerevisiae deletion strains, locus YPL078C, strain atp4, hits give low values 1.01 | S. cerevisiae deletion strains, locus YPL106C, strain sse1, hits give low values 1.02 | S. cerevisiae deletion strains, locus YPL240C, strain hsp82, hits give low values 1 | S. cerevisiae deletion strains, locus YPL241C, strain CIN2, hits give low values 1 | S. cerevisiae deletion strains, locus YPL256C, strain CLN2, hits give low values 0.975 | S. cerevisiae deletion strains, locus YPR119W, strain clb2, hits give low values 1.01 | S. cerevisiae deletion strains, locus YPR141C, strain kar3, hits give low values 1 | S. cerevisiae deletion strains, locus YPR163C, strain tif3, hits give low values 1 | S. cerevisiae deletion strains, locus YPR167C, strain met16, hits give low values 1.02 | S. cerevisiae deletion strains, strain wtn01, hits give low values 1.06 | S. cerevisiae strains, strain wild type, hits give low values 1.02
